ClpP mod = qHTS Assay for Activators of ClpP; ATP-dependent Clp protease proteolytic subunit (Bacillus subtilis (strain 168)), P80244; purified B. subtilis ClpP, FRET peptide cleavage, 20 min; Potency, µM (titrated, usually from 57.5 µM), without a hit: at the top dose activity change, negative = active; 1.9% of 340,000 active; active means well fitted falling curve with a large enough effect; inconclusive means small, poorly fitted or top-dose-only effect; inactive means no such curve, though single readings can be large or run the other way; further: potency means the concentration at half of the fitted maximal effect; the source files actives as falling curves though it sought activators and does not explain the sign; nearly all actives have a fitted effect of over 65% in size
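FRET quenching reversal measured ClpP activation: 10 microg/mL B. subtilis ClpP at pH 8 with the FRET-FV decapeptide, read at 430 nm after 320 nm excitation. The 20-min minus 0-min signal was scaled between DMSO/no-enzyme wells and ADEP (5.8 microM final).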
DRD3 antagonist = qHTS of D3 Dopamine Receptor Antagonist: qHTS. max response, negative = inhibition, %. 2.5% of 360,000 active. D(3) dopamine receptor (Homo sapiens), P35462. D3R cells, DiscoveRx beta-arrestin luminescence, antagonist mode; stronger effect = lower value. AID 652054, 2013; in the data active means max response below about -50%; inconclusive means no clear call, values can overlap the other calls; further: on the % scale 0 is the no-effect control and ±100 the full control effect
Target sequence (P35462 whole entry, looked up): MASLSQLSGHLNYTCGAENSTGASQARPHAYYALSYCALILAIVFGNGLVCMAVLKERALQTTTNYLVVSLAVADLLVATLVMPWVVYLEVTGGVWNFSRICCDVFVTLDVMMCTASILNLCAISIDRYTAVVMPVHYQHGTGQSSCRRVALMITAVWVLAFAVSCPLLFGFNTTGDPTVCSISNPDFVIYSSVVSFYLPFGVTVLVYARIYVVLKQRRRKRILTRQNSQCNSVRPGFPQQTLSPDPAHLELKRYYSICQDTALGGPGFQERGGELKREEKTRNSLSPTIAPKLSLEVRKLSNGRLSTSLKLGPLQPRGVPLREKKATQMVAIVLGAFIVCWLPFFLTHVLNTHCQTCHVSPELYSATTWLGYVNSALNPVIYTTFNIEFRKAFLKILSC
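Cells plated overnight at 1500 cells/well, then exposed to library compounds with dopamine controls for 90 minutes at 37 degrees C. DiscoveRx reagent added for 30–60 minutes at room temperature; luminescence read, quantitative HTS format.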
TDP1 cell CPT = qHTS for Inhibitors of human tyrosyl-DNA phosphodiesterase 1 (TDP1): qHTS in cells in presence of CPT; AID 686979, 2013; 12% of 420,000 active; chicken DT40 Tdp1-/-;hTDP1 cells + 20 nM CPT, ATP luminescence, 48 h; Potency, µM (series often up to 46.2 µM), inactives show at the highest dose activity change, negative = growth inhibition, hits mostly inhibitors; further: potency means the concentration at half of the fitted maximal effect; on the % scale 0 is the no-effect control and ±100 the full control effect; nearly all actives have a fitted effect of over 55% in size
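Cell growth measured by CellTiter-Glo luminescence after a minimum 48 h, 37 C compound exposure with 20 nM CPT in Tdp1-knockout DT40 cells stably expressing hTDP1, seeded 400/well; qHTS titration format.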
DRD3 agonist = qHTS of D3 Dopamine Receptor Agonist: qHTS; D(3) dopamine receptor (Homo sapiens), P35462; D3R DiscoveRx beta-arrestin cells, luminescence, 90 min; max activation, %; 0.58% of 410,000 active; AID 652048, 2013; in the data active means max activation above about 30%; further: 0% is about no effect
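Agonist-mode cell screen: cells plated at 1500/well and incubated overnight at 37 °C, then exposed to library compounds for 90 min at 37 °C. Detection reagent was added for 30–60 min at room temperature, and luminescence was read.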
TDP1 cell noCPT = qHTS for Inhibitors of human tyrosyl-DNA phosphodiesterase 1 (TDP1): qHTS in cells in absence of CPT | AID 686978, 2013 | DT40 Tdp1-/- hTDP1 cells, no CPT, ATP luminescence, 48 h | 15% of 420,000 active | Potency, µM (top dose mostly 46.2 µM), for the others: at the top dose activity change, negative = growth inhibition, hits mostly inhibitors; further: potency means the concentration at half of the fitted maximal effect; on the % scale 0 is the no-effect control and ±100 the full control effect; nearly all actives have a fitted effect of over 55% in size
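No-CPT arm: Tdp1-/-;hTDP1 DT40 cells (400/well) plus compounds, incubated ≥48 hr at 37 °C. Readout CellTiter-Glo luminescence.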
IL1B secr inh = qHTS for Inhibitors of Inflammasome Signaling: IL-1-beta AlphaLISA Primary Screen | THP-1 LPS/ATP IL-1B secretion, AlphaLISA, 16 h; stronger effect = lower value | activity change, % at 57.5 µM | 4.7% of 360,000 active; in the data active means activity change below about -50%; inconclusive means mostly about -30% to -49%; further: on the % scale 0 is the no-effect control and ±100 the full control effect
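THP-1 cells pretreated 1 hr with compounds (up to 57.5 uM final), then stimulated with LPS (250 ng/mL final) plus ATP (1.25 mM final); secreted IL-1B measured by AlphaLISA after 16 hr, decreased signal indicating inhibition.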
Active calls of the source: *; u = inconclusive; x = no result given; [ ] = another dose, or the depositor's remark. A selection: hits, their analogues and other compounds. The true share with any hit is near 21%. Unless noted, the call rests on the fitted dose curve; in most records, active means well fitted inhibition curve with a large enough effect; inconclusive means small, poorly fitted or top-dose-only effect; inactive means flat fitted curve, though single readings scatter.

SMILES	ClpP mod	DRD3 antagonist	TDP1 cell CPT	DRD3 agonist	TDP1 cell noCPT	IL1B secr inh
C=CCC[C@H](Cc1ccc(F)cc1)C(=O)OC[C@@H](Cc1c[nH]c2ccccc12)NC(=O)[C@@H](CC=C)CC(=O)N[C@H](CO)Cc1ccccc1	0%	3	18µM*	20	15µM*	-22
CCN(CC)C(=O)Cn1cc(S(=O)(=O)CC(=O)NCCc2ccccc2)c2ccccc21	0%	21	0%	12	2%	-11
CCNc1ncc2nc(-c3ccc(OC)cc3)c(=O)n(CCOC)c2n1	x	x	4%	x	6%	x
COc1cc(C2NC(=O)N(C)C(C)=C2C(=O)OCc2ccccc2)cc(Br)c1O (stereo not drawn)	2%	-4	-14%	3	-29%	3
Cc1cc(C(=O)Cn2nnc(-c3ccc(Cl)cc3)n2)c(C)n1CC1CCCO1 (stereo not drawn)	-2%	16	12µM*	7	u	-71*
COc1cccc(OC)c1OCCCCN1CCCC1	-1%	0	-15%	-16	-18%	11
COc1cccc(CNC(=O)c2ccc3c(c2)sc2nc(-c4ccccc4)cn23)c1OC	u	x	9.2µM*	5	5.8µM*	x
Cc1cc(Cl)ccc1OC(C)C(=O)N1CCCN(C(=O)C(C)Oc2ccc(Cl)cc2C)CC1 (stereo not drawn)	2%	9	21µM*	0	21µM*	-65*
O=C(Cc1cccc2ccccc12)NO	1%	x	-2%	x	-26%	x
CSc1cccc(NC(=O)C2CCN(S(=O)(=O)c3ccc4c(c3)CCCN4C(=O)C3CCC3)CC2)c1	-2%	x	u	23	12µM*	x
CCC1CN(Cc2cn[nH]c2-c2ccccc2)Cc2cc(OC)ccc2O1 (stereo not drawn)	x	x	-7%[9.04 µM]	x	18µM*	x
Cc1nc2ccccc2c2oc(C(=O)Nc3ccc4c(c3)OCCO4)cc12	254%	20	15µM*	2	15µM*	0
Cn1c(=O)c(-c2ccc(F)cc2)nc2cnc(N3CCOCC3)nc21	x	x	0%	x	4%	x
COc1cc(OC)c2nc(C)c3c(c2c1)N(c1ccc(O)cc1)CC3	2%	6	u	1	16µM*	x
O=C1[C@@H]2[C@@H]3C[C@@H]([C@H]4ON=C(c5ccc(Cl)cc5Cl)[C@@H]34)[C@@H]2C(=O)N1C1CCCCC1	1%	-15	u	-1	u	-55*
Cc1ccc(Cc2c(C)nc3nc(SCC(=O)NCCCN4CCCCC4)nn3c2C)cc1	x	-13	3%	-3	-15%	-62*
CC(C)C(OC(=O)/C=C/c1ccc2c(c1)OCO2)C(=O)NC(N)=O (stereo not drawn)	x	8	17%	-3	-14%	-1
COC(=O)c1c(NC(=O)c2c(OC)cccc2OC)sc2c1CCCC2	u	x	u	7	u	x
Cn1c(=O)c2sccc2n2c(CCC(=O)N3CCN(c4cccc(Cl)c4)CC3)nnc12	2%	x	u	-13	5.8µM*	x
COc1ccc(/C=C/C(=O)NC(=S)NNC(=O)Cc2cccs2)cc1OC	3%	-72*	16µM*	1	u	59
COC(=O)C1CCN(Cc2cc(=O)oc3cc(OC)ccc23)CC1	u	-16	-12%	34*	-48%	7
CCc1cccc(NC(=O)c2cc(OC)c(OC)c(OC)c2)c1	x	-11	-8%	-8	-17%	0

Screening data from PubChem BioAssay.
